The full list was thinned out, with hits kept by preference.
Tgondii IFNg = T. gondii growth inhibition with IFN-gamma, primary screen, cell-based. AID 1259416, 2018. Toxoplasma gondii growth in IFN-gamma-treated host cells; hits give low values. activity change, negative = inhibition, % (concentration not given with the values). hit rate 3.8% among 69,000; in the data active = activity change below about -70%, passing the limit was not always enough;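 also: host cells are HeLa cells infected with Toxoplasma gondii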
* hit, by the source's call; i = inactive; ! = a repeat was not active.

SMILES	Tgondii IFNg
CCn1cc(C(=O)N2CCC(c3cc4c(C)cccc4cn3)CC2)c(C)n1	-31
C=CC(=O)Nc1cc(Nc2nccc(-c3cn(C)c4ccccc34)n2)c(OC)cc1N(C)CCN(C)C	-74*
COc1ccc2c(c1)NC1(CCN(C(=O)c3ccccc3F)CC1)c1cccn1-2	40
C#C[C@]1(O)CCC2C3CCc4cc(OC)ccc4C3CC[C@@]21C (stereo not given in full)	5
CCOc1ccc(CN2CCN(c3nc(C)ccc3C(N)=O)CC2)cn1	-2
CN(Cc1cccnc1)C1CCN(C(=O)c2cccnc2)C(C(=O)O)C1 (stereo not given)	-5
COc1cc(N2CC[C@H](O)[C@@H]2Cc2ccccc2)ncn1	28
O=c1oc(-c2ccccc2)nc2c1C1(CCCC1)Cc1ccccc1-2	-50
COc1ccc(S(=O)(=O)N2CCc3nc(-c4ccc(C)cc4)sc3C2)cc1OC	16
COc1ccc(C2c3[nH]c4ccccc4c3CCN2C(=O)Cc2cccs2)cc1 (stereo not given)	229
O=C(c1cscn1)N1CCCC2(CCCN2Cc2ccccc2F)C1 (stereo not given)	28
NC(=S)N=Nc1c(O)n(Cc2ccccc2)c2ccccc12	-103*
Cc1ccc(CN2CCN(c3ncc(C)c(N(C)C)n3)CC2=O)cc1	-85*
COc1ccc(-c2nnc(-c3nc(NCc4ccc(OC)cc4OC)c4ccccc4n3)o2)cc1	161
CN(C)S(=O)(=O)c1ccc2c(c1)cc(C(=O)NC1CCCCCCC1)n2Cc1ccncc1	-74*
CCN1c2cc(C)ccc2-n2cccc2C12CCN(S(=O)(=O)c1ccc3c(c1)CCCC3)CC2	-81*
CC(C)CN1CC2CN(C(=O)Nc3ccccc3)CC21 (stereo not given)	5
CCOc1ccccc1-c1nc(CN(c2ccc(OC)cc2)S(=O)(=O)c2ccc(C)cc2)c(C)o1	-19
CCCS(=O)(=O)N1Cc2ccccc2C2(CCN(C(C)C)CC2)C1	-11
O=C(Nc1nc(-c2ccccn2)cs1)c1ccccc1CN1CCCCC1	-14
COCCN1C(=O)CCc2cc(NS(=O)(=O)c3ccc(OC)c(OC)c3)ccc21	111
Cc1ccc(CCNC(=O)c2nc(N3CCOCC3)c3ccccc3n2)cc1	-84*
COc1ccc(-n2nc(C(=O)NCc3ccccn3)nc2-c2ccccc2)cc1	40
S=C1NC2=C(C(c3ccc(Cl)cc3Cl)N1)N1CCC2CC1 (stereo not given)	38
CCn1ccnc1CN1CCC(CNC(=O)c2ncccc2C)C1 (stereo not given)	-3
SMILES	Tgondii IFNg
CN(C)CCn1c2c(ccc1=O)CCN(C(=O)C1CCOC1)CC2 (stereo not given)	6
COc1ccccc1N(Cc1nc(-c2ccccc2)oc1C)S(=O)(=O)c1cccs1	-46
COc1ccc(-c2nc(C)c(C(C)=O)n2O)cc1OC	10
CN(C)C(=O)[C@]12CCCN(C(=O)Nc3ccccc3)C[C@@H]1CN(Cc1cnn(C)c1)C2	1
Cc1oc(C2CCN(C(=O)Nc3cccc(F)c3C)CC2)nc1C(=O)N(C)C	-79*
Cc1cc(SCC(=O)Nc2ccccc2)nc(SCc2ccc(Cl)cc2)n1	23
CN(Cc1ccc(N2CCCC2=O)cc1)Cc1ccccc1N1CCOCC1	10
Cc1ccc2c(c1)NC1(CCN(C(=O)CCC3CCCC3)CC1)c1cccn1-2	29
COc1ccc(C(=O)N2C[C@H]3CC=CC[C@H]3C2)c(O)c1	-8
C[C@@H]1CN([C@H](C)CO)C(=O)c2cc(NS(=O)(=O)c3ccc(Cl)cc3)ccc2O[C@@H](C)CCCCO[C@@H]1CN(C)Cc1ccncc1	-112*
C[C@]12CC[C@@H]3c4ccc(O)cc4CC[C@H]3[C@@H]1CC[C@@H]2OC(=O)CCC(=O)O	1
COc1cc2nccc(Oc3ccc(NC(=O)C4(C(=O)Nc5ccc(F)cc5)CC4)cc3)c2cc1OC	-91*
NCC1Cc2cc(-c3nc4ccccc4o3)cc(F)c2O1 (stereo not given)	30
Cc1ccsc1C(=O)N1CC(C(=O)NCC2CC2)C2(CCOCC2)C1 (stereo not given)	5
Cn1cc(C(CNC(=O)Nc2cccc(Br)c2)c2cccnc2)c2ccccc21 (stereo not given)	-59
O=C(/C=C\n1cnc(-c2cc(C(F)(F)F)cc(C(F)(F)F)c2)n1)NNc1cnccn1	-69
CC(C)Oc1ccc(-c2cccc(F)c2C(N)=O)cc1	8
COCCN(CCOC)C(=O)c1cc2c(c3ccccc3n2CC2CC2)n1-c1ncccn1	-21
O=C(Cn1nnc(-c2ccccc2)n1)NCc1cc(Cl)c2c(c1)OCCCO2	3
Cc1ncc(CN(C)Cc2cnn(-c3ccccc3)c2)n1C	7
COc1ccc(C(=O)N2CCC3(CC2)CNC(=O)C3)c(C)c1	-7
Nc1nc2ccc(OC(F)(F)F)cc2s1	-94*!
CC(C)CN1CC2CCCC(C1)C2CC(=O)NCc1ccco1 (stereo not given)	-9
Cc1ccc(-c2cn[nH]c2C2CCCN(C(=O)c3c[nH]c(=O)cn3)C2)cc1 (stereo not given)	-20
CCc1[nH]c2ccc(CNc3ncc(F)c(N4CCOCC4)n3)cc2c1C	-48
SMILES	Tgondii IFNg
O=C(O)c1cc(-c2ccc3c(c2)OCO3)nc2ccc(Br)cc12	8
Cc1cc(-c2cnc(N3CCOCC3)nc2C2CCN(CC3CCC=CO3)CC2)on1 (stereo not given)	38
CN(C)C(=O)COCC1CN(Cc2ccsc2)Cc2ncn(C)c21 (stereo not given)	10
Fc1ccc(F)c2c1CCN(Cc1cc3n(n1)CCCNC3)C2	-1
O=C(Nc1ccc(Cl)cc1)OCc1cccc(COC(=O)Nc2ccc(Cl)cc2)n1	-98*
CCOC(=O)c1nc(N(CC)c2ccccc2)c2ccccc2n1	14
COCC1CCCN(C(=O)c2ccc(-c3cccnc3)nc2)C1 (stereo not given)	4
CO[C@H]1CCN(c2nnc(C)s2)C[C@@H]1Cc1ccccc1	-2
COc1ccc(-c2nc3c(s2)CN(C(=O)Nc2ccc(C)c(C)c2)CC3)cc1	-95*
CCc1nccc(-c2nccn2C(Cn2cccn2)c2ccccc2)n1 (stereo not given)	-10
O=c1ccc2cc(S(=O)(=O)N3CCc4ccccc43)ccc2[nH]1	24
Cc1ccc(NC(=O)N2CCC(c3nc(C(=O)N4CCCC4)c(C)o3)CC2)c(Cl)c1	10
CCOc1cccc(C2c3[nH]c4ccccc4c3CCN2C(=O)c2ccc(OC)cc2)c1 (stereo not given)	-93*
O=S(=O)(c1ccc(F)cc1)N1C[C@@H]2[C@H](c3ccccc31)[C@@H](CO)N2Cc1ccccc1Cl	-3
CC/C(=C(\c1ccc(O)cc1)c1ccc(OCCN(C)C)cc1)c1ccccc1	-98*
CCc1ccccc1-c1ccc2cc[nH]c(=O)c2c1	2
CC1CCN(S(=O)(=O)c2ccc3c(c2)CCC(=O)N3CC(=O)Nc2cccc(Cl)c2)CC1	-87*
CCc1ccc(C(=O)Nc2ccc(-c3nc(Cn4nc(C)cc4C)c(C)o3)cc2)cc1	-61
Cc1ccc(S(=O)(=O)N2CCCC3(CCCCC3)C2)cc1	-98*
C[C@@H]1CCCCO[C@@H](CN(C)Cc2ccncc2)[C@H](C)CN([C@H](C)CO)C(=O)c2cc(NS(=O)(=O)c3ccc(Cl)cc3)ccc2O1	-105*
CCCN1C(=O)CCc2cc(NC(=O)c3ccsc3)ccc21	-47
OC(C#CC(O)(c1ccccc1)c1ccccc1)(c1ccccc1)c1ccccc1	-93*
O=C(c1cc(CN2CCOCC2)on1)N1CC(Oc2ccc(F)cc2)C1	12
CCn1nc(C)c(C(C)NC(=O)c2cc(CC(C)C)nn2C)c1C (stereo not given)	10
Cc1cnc(N(C)CC2CCCO2)nc1N(C)C (stereo not given)	-3
COc1cc(Cl)ccc1C(=O)NCC1CCCN(C)C1 (stereo not given)	-2

Bioassay records deposited in PubChem BioAssay by Broad Institute.
